# Data: PubChem BioAssay AID1014 (NMMLSC, 2008)
# Active and inactive are the calls of the source. Rule as the data show it: active = inhibition of mean fluorescence above about 33%; inactive = the rest.
# Experiment: blockers of bacterial quorum-sensing reporter fluorescence – flow cytometry, SAR analogs, SAR follow-up (AID 1014);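 also: Staphylococcus aureus RN6390 with RNAIII-GFP reporter stimulated by AIP; bacteria incubated with compound for 3 hours at 37 °C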
# Conditions: at 20 µM, stronger effect = higher value; inhibition of percent positive cells: measured here: percent reporter-positive cells
Structure (SMILES),inhibition of mean fluorescence,inhibition of percent positive cells
CC1CCN(CCC(=O)Nc2ccc3c(c2)OCO3)CC1,10% (inactive),1.6%
O=C(Nc1ccc2c(c1)OCO2)C(c1ccc(Cl)cc1)N1CCN(C(=O)c2ccco2)CC1 (centres undefined),2.2% (inactive),-0.3%
COc1ccc(Nc2nc3c(S(=O)(=O)c4ccccc4)nnn3c3ccccc23)cc1,-5.6% (inactive),-0.4%
CC(=O)c1cc2c(cc1NC(=O)CN1CCOCC1)OCO2,-26.1% (inactive),-1%
Cc1ccc(S(=O)(=O)c2nnn3c2nc(Nc2cccc(C)c2)c2ccccc23)cc1,5.4% (inactive),1.5%
COc1ccccc1N1CCN(C(CNC(=O)c2cccc(Cl)c2)c2cccnc2)CC1 (centres undefined),72.3% (active),15.4%
O=C(NCC(c1cccnc1)N1CCN(c2ccccc2)CC1)c1cccs1 (centres undefined),47.7% (active),1.1%
COc1ccc(C(=O)NCC(c2cccnc2)N2CCN(c3ccccc3F)CC2)cc1 (centres undefined),-7.6% (inactive),-0.9%
CCOC(=O)c1oc2cccc(O)c2c1C,0.4% (inactive),-0.8%
O=C(O)c1sc2ccccc2c1Nc1ccccc1,-2.8% (inactive),0.6%
COc1ccc(CC(=O)Nc2oc(-c3ccccc3)c(-c3ccccc3)c2C#N)cc1OC,20% (inactive),-0.5%
CN(C)c1ccc(Nc2c(C(=O)O)cc([N+](=O)[O-])cc2[N+](=O)[O-])cc1,10.4% (inactive),5.2%
O=C(NCC(c1cccnc1)N1CCN(c2ccccc2F)CC1)c1ccco1 (centres undefined),-27.7% (inactive),-1.9%
CC(C)c1ccc(NC(=O)C(c2cc3c(cc2[N+](=O)[O-])OCO3)N2CCCCC2)cc1 (centres undefined),29% (inactive),-0.2%
CC1CCCN(C(C(=O)Nc2ccc3c(c2)OCCO3)c2ccccc2)C1 (centres undefined),91.5% (active),63.1%
COc1ccc(CC(=O)Nc2oc(-c3ccccc3)c(-c3ccccc3)c2C#N)cc1,42.6% (active),1.3%
CC1CCN(C(=O)c2oc3ccccc3c2NC(=O)c2ccc3c(c2)OCO3)CC1,25.2% (inactive),-0.2%
COC(=O)c1c(C)oc2cc(Br)c(O)cc12,-18% (inactive),-1%
CC(C)c1ccc(NC(=O)C(c2cc3c(cc2[N+](=O)[O-])OCO3)N2CCC(Cc3ccccc3)CC2)cc1 (centres undefined),-12% (inactive),-0.4%
O=C(O)c1ccccc1NC(c1ccccc1)c1ccc(Cl)cc1 (centres undefined),59.8% (active),0.2%
O=C(Nc1ccc2c(c1)OCCO2)C(c1ccccc1)N1CCOCC1 (centres undefined),9.5% (inactive),2.3%
Cc1ccc(S(=O)(=O)c2nnn3c2nc(Nc2ccc(Oc4ccccc4)cc2)c2cc(Cl)ccc23)cc1,-19.1% (inactive),-0.5%
Cc1ccc(C(C)C)c(OCC(=O)Nc2sc3c(c2C#N)CCCCC3)c1,-18.6% (inactive),-0.9%
CCN1CCN(C(CNC(=O)c2ccc(F)cc2)c2cccnc2)CC1 (centres undefined),-8.8% (inactive),-0.6%
O=C(NCC(c1cccnc1)N1CCN(c2ccc(F)cc2)CC1)c1ccc(F)cc1 (centres undefined),-11.6% (inactive),-0.2%
CC(=O)c1cc2c(cc1NC(=O)CN1CCN(C(=O)c3ccco3)CC1)OCO2,-5.2% (inactive),-0.1%

Structure (SMILES),inhibition of mean fluorescence,inhibition of percent positive cells
NC1=NC(=O)CC(C(=O)Nc2cccc3ccccc23)S1 (centres undefined),20.2% (inactive),1.5%
O=C(O)c1cccnc1Nc1cccc(SC(F)(F)F)c1,64.5% (active),8.8%
O=C(NCCN1CCN(C(=O)c2cc(F)c(F)cc2Cl)CC1)c1cc(F)c(F)cc1Cl,-25.7% (inactive),-1.2%
CC1CCN(c2c(NCC3CCC(C(=O)NCc4ccc5c(c4)OCO5)CC3)c(=O)c2=O)CC1 (centres undefined),-24.3% (inactive),-0.6%
CCOc1ccc(Nc2nc3c(S(=O)(=O)c4ccc(C(C)C)cc4)nnn3c3ccccc23)cc1,-3.7% (inactive),-0.1%
O=C(O)c1cc(Nc2ccccc2C(=O)O)nc(Nc2ccccc2C(=O)O)n1,2.4% (inactive),-0.3%
CCOc1ccc(Nc2nc3c(S(=O)(=O)c4ccccc4)nnn3c3ccccc23)cc1,-16.3% (inactive),-0.2%
Cc1ccc(Nc2nc3c(S(=O)(=O)c4ccc(C)cc4)nnn3c3ccccc23)cc1,-16% (inactive),0.9%
Cc1ccc(C)c(S(=O)(=O)c2n[nH]n3c2nc(=O)c2sccc23)c1,35.2% (active),0%
Cc1ccc(S(=O)(=O)c2nnn3c2nc(Nc2ccc(Oc4ccccc4)cc2)c2ccccc23)cc1,-5% (inactive),0%
CC1CC(C)CN(C(C(=O)Nc2ccc(C(C)C)cc2)c2ccc3c(c2)OCO3)C1 (centres undefined),19.3% (inactive),-1.5%
CC(NC(=O)c1cccc(F)c1)C(c1cccs1)N1CCN(c2ccccc2F)CC1 (centres undefined),16.4% (inactive),0.2%
CC(=O)Nc1ccc(Nc2nc3c(S(=O)(=O)c4ccc(C(C)C)cc4)nnn3c3ccccc23)cc1,13.8% (inactive),0.4%
COc1ccccc1N1CCN(C(CNC(=O)c2ccc(F)cc2)c2cccnc2)CC1 (centres undefined),6.4% (inactive),-1.7%
Cc1ccc(NC(=O)CN2CCN(Cc3ccc4c(c3)OCO4)CC2)cc1,-30.1% (inactive),-0.8%
CCc1c(C(=O)c2ccc(C)cc2)oc2ccc3c(C)cc(=O)oc3c12,10.8% (inactive),-0.1%
O=C(NCC(c1cccnc1)N1CCN(c2ccccc2F)CC1)c1ccc(F)cc1 (centres undefined),11.5% (inactive),-1.8%
O=C(CN1CC(c2ccccc2)CC1=O)Nc1ccc2c(c1)OCO2 (centres undefined),5.5% (inactive),-0.1%
CC1CCN(C(C(=O)NC2CCCCC2)c2cc3c(cc2[N+](=O)[O-])OCO3)CC1 (centres undefined),6% (inactive),0.7%
Cc1cccc(Nc2nc3c(S(=O)(=O)c4ccccc4)nnn3c3ccccc23)c1,3.1% (inactive),0.2%
O=C(NC1CCCC1)C(c1cc2c(cc1[N+](=O)[O-])OCO2)N1CCCC1 (centres undefined),-3.7% (inactive),-0.1%
COc1ccc(C2C(C(=O)Nc3ccc4c(c3)OCO4)c3ccccc3C(=O)N2C2CCCCC2)cc1 (centres undefined),8% (inactive),0.6%
COc1ccc(Nc2nc3c(S(=O)(=O)c4ccc(C(C)(C)C)cc4)nnn3c3ccccc23)cc1,-16.7% (inactive),-0.8%
O=C(NCC(c1cccnc1)N1CCN(c2ccccc2F)CC1)c1cccs1 (centres undefined),19.5% (inactive),-0.4%
Cc1oc2ccc(O)cc2c1C(=O)OC(C)C,-11.3% (inactive),0.1%
CCc1c(C(=O)c2ccccc2)oc2c(C)c3oc(=O)cc(C)c3cc12,-0.6% (inactive),-1.3%

Structure (SMILES),inhibition of mean fluorescence,inhibition of percent positive cells
Cc1ccc(Nc2nc3c(S(=O)(=O)c4ccccc4)nnn3c3ccccc23)cc1,-19% (inactive),0.4%
CC(C)c1ccc(NC(=O)C(c2ccc3c(c2)OCO3)N2CCC3(CC2)OCCO3)cc1 (centres undefined),15.2% (inactive),-0.8%
Cc1cc(Nc2ccccc2C(=O)O)n2ncnc2n1,-29.1% (inactive),-0.3%
COc1ccc(N2CCN(C(CNC(=O)c3ccc(F)cc3)c3cccnc3)CC2)cc1 (centres undefined),-63.3% (inactive),-1.5%
O=C(NC1CCCC1)C(c1cc2c(cc1[N+](=O)[O-])OCO2)N1CCC(Cc2ccccc2)CC1 (centres undefined),4.9% (inactive),-0.6%
COc1cccc(Nc2c(F)c(F)c(F)c(F)c2C(=O)O)c1,-12.9% (inactive),-0.2%
Cc1ccccc1C(=O)N1CCC(C(=O)Nc2ccc3c(c2)OCO3)CC1,-8.8% (inactive),-0.4%
CC1CCN(C(C(=O)Nc2ccc3c(c2)OCO3)c2ccccc2)CC1 (centres undefined),32.4% (active),-0.7%
Cc1cc(C)cc(Nc2nc3c(S(=O)(=O)c4ccccc4)nnn3c3ccccc23)c1,0.4% (inactive),0.1%
CCOC(=O)c1cnc2ccc(OC)cc2c1Nc1ccccc1C(=O)O,-23.9% (inactive),-1.3%
O=C(NCC(c1cccnc1)N1CCN(c2ccc(F)cc2)CC1)C1CCCCC1 (centres undefined),-37% (inactive),0.5%
CN1CCN(C(=O)C(=O)Nc2ccc3c(c2)OCO3)CC1,-2.5% (inactive),0.1%
O=C(NCCN1CCN(c2ccccc2)CC1)c1ccccc1F,-12.3% (inactive),-1.5%
COc1ccc(S(=O)(=O)c2nnn3c2nc(Nc2ccc(C)cc2)c2ccccc23)cc1,8.2% (inactive),-0.3%
O=C(NCC(c1cccnc1)N1CCN(c2ccccc2F)CC1)C1CC1 (centres undefined),-8.8% (inactive),-0.7%
O=C(O)c1ccccc1Nc1ccnc(N2CCOCC2)n1,5.6% (inactive),0%
CCOC(=O)c1c(-c2cc(Cl)c(OC)c(Cl)c2)oc2ccc(O)cc12,-4.9% (inactive),-0.4%
CC1CCc2nn(CC(=O)Nc3ccc4c(c3)OCCO4)cc2C1 (centres undefined),4.5% (inactive),0%
N#Cc1c(NC(=O)CCN2C(=O)c3ccccc3C2=O)oc(-c2ccccc2)c1-c1ccccc1,19.7% (inactive),-0.3%
COc1ccc(NC(=O)C(c2cc3c(cc2[N+](=O)[O-])OCO3)N2CCN(C=O)CC2)cc1 (centres undefined),-23.1% (inactive),0%
COc1c(F)c(F)c(C(=O)O)c(Nc2cccc(C)c2)c1F,-11.5% (inactive),-1.3%
CCc1ccc(S(=O)(=O)c2nnn3c2nc(Nc2ccc(OC)cc2)c2sccc23)cc1,5.8% (inactive),-0.5%
CC(=O)c1c(C)oc2c1cc(O)c1ccccc12,9.1% (inactive),-0.2%
Cc1ccc(Nc2c(C(=O)O)cc([N+](=O)[O-])cc2[N+](=O)[O-])cc1Cl,-19.5% (inactive),-0.4%
COc1ccc(Nc2ccccc2C(=O)O)cc1,0.6% (inactive),-2.8%
